In PubChem BioAssay:
Activity calls are given as the source filed them.

Tested on: not listed separately
Assay: forskolin-driven CRE-LacZ activity in PC12 – cell-based, CRE-LacZ reporter, forskolin-stimulated, primary screen (AID 1146);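 note: PC12 cells with 6xCRE LacZ reporter stimulated by forskolin 10 µM; beta-galactosidase reporter signal reflecting CREB driven transcription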
Details: luminescence, 4.5 h, higher = more signal, called active from +8 up or from −8 down

SMILES	z-score
O=C(c1ccccc1)N1C(=O)[C@]2(COC(c3ccc(OCCCO)cc3)=N2)Cc2ccccc21	0.822 (inactive)
Cc1nc2cc(Br)ccc2c(=O)o1	-1.27 (inactive)
CCCCC(CC)C(O)C1C=CC2C(=O)N(Cc3ccccc3)C(=O)C2N1n1cnnc1 (stereo unspecified)	0.408 (inactive)
CC(C)C(O)C1C=CC2C(=O)NC(=O)C2N1Nc1ccc(Cl)cc1Cl (stereo unspecified)	0.0675 (inactive)
COCCOC(=O)N1C(=O)[C@@]2(c3ccccc31)[C@H](c1ccc(O)cc1)N1[C@H](c3ccccc3)[C@H](c3ccccc3)OC(=O)[C@H]1[C@@H]2C(=O)Nc1nc2ccccc2s1	2.42 (inactive)
CC(C)C(=C=CC[C@@H](O)c1ccc(OCCO)cc1)C[C@@H](O)COCc1ccccc1	-1.23 (inactive)
O=C1C2C=CC(C(O)Cc3ccccc3)N(n3cnnc3)C2C(=O)N1Cc1ccccc1 (stereo unspecified)	-0.413 (inactive)
COCCOC(=O)N1C(=O)[C@@]2(c3cc(C#Cc4ccc(OC)cc4)ccc31)[C@H](c1ccc(O)cc1)N1[C@H](c3ccccc3)[C@H](c3ccccc3)OC(=O)[C@H]1[C@@H]2C(=O)N1CCc2cc(OC)c(OC)cc2C1	-0.397 (inactive)
COc1cc2c(cc1O)C(C1CC1)N(Cc1sc3ccccc3c1Cl)CC2 (stereo unspecified)	1.82 (inactive)
CC(C)C(=C=CC[C@H](O)c1ccc(OCCO)cc1)CCO	0.36 (inactive)
CC(=O)NCCCC[C@@H]1NC(=O)[C@@H]2C[C@H](C(=O)NCCCCCNC(=O)CS)[C@H](c3cccc(OCCO)c3)N2C1=O	-1.4 (inactive)
NC(=O)NCC#Cc1ccc2c(c1)[C@]1(C(=O)N2)[C@H](c2ccc(O)cc2)N2[C@H](c3ccccc3)[C@H](c3ccccc3)OC(=O)[C@H]2[C@@H]1C(=O)O	-0.226 (inactive)
COc1cc(Br)cc(C(O)C2C=CC3C(=O)N(C)C(=O)C3N2N2CCCCC2)c1OC (stereo unspecified)	0.641 (inactive)
COc1ccc(CCNC(=O)[C@@H]2c3ccccc3C(=O)N(Cc3ccccc3Cl)[C@H]2c2ccc(CO)cc2)cc1	-0.977 (inactive)
CCCCN1CC=CC23O[C@@H]4C=CCCOC(=O)C4[C@H]2C(=O)N(CCCCCCO)[C@@H]3C1=O (stereo partly specified)	-0.199 (inactive)
CCOC(=O)C[C@H]1[C@H](OC(=O)c2ccc(C(=O)c3ccccc3)cc2)[C@@H](NC(=O)c2ccccc2)c2cc(OCCCO)ccc2N1C(=O)c1ccc2ccccc2n1	-0.712 (inactive)
C=CCOC(=O)[C@H]1[C@@H]2C(=O)O[C@@H](c3ccccc3)[C@@H](c3ccccc3)N2[C@@H](c2ccc(OCCOC(=O)[C@H]3C[C@H]4C(=O)N[C@@H](CCCC[N+](C)(C)C)C(=O)N4[C@H]3c3ccc(O)cc3)cc2)[C@]12C(=O)Nc1ccc(I)cc12	-0.226 (inactive)
CC(CO)N1C(=O)[C@@H]2C3C(=O)OCCC/C=C\[C@H]3OC23C=CCN(C(C)(C)C)C(=O)[C@@H]13 (stereo partly specified)	0.636 (inactive)
CC1CC/C=C\[C@H]2OC34C=CCN(C(C)(C)C)C(=O)[C@H]3N(C(C)CO)C(=O)[C@@H]4C2C(=O)O1 (stereo partly specified)	0.826 (inactive)
COc1ccc(C#Cc2ccc3c(c2)[C@]2(C(=O)N3)[C@H](C(=O)Nc3nc4ccccc4s3)[C@H]3C(=O)O[C@H](c4ccccc4)[C@H](c4ccccc4)N3[C@@H]2c2ccc(O)cc2)cc1	-0.0135 (inactive)
C=CCC(OC(C)=O)[C@@H]1[C@@H](N(Cc2ccc(-c3ccccc3)cc2)C(=O)Cc2ccc(OC)cc2)c2cc(OCCCO)ccc2N1C(=O)Cc1ccc2ccccc2c1 (stereo partly specified)	0.358 (inactive)
CN1C(=O)C2C=CC(C(O)C#Cc3ccccc3)N(N3CCCCC3)C2C1=O (stereo unspecified)	-0.516 (inactive)
C=CC(=C)[C@H]1Oc2ccccc2S(=O)(=O)N2CCC[C@@H]12	0.133 (inactive)
C=CCC(OC(C)=O)[C@@H]1[C@@H](N(Cc2ccc(-c3cccc(C(F)(F)F)c3)o2)C(=O)c2ccc(C)cc2)c2cc(OCCCO)ccc2N1C(=O)Cc1ccc2ccccc2c1 (stereo partly specified)	-0.0977 (inactive)
COCCOC(=O)N1C(=O)[C@@]2(c3cc(C#CCC(C(=O)OC)C(=O)OC)ccc31)[C@H](C(=O)N1CCN(c3ncccn3)CC1)[C@H]1C(=O)O[C@H](c3ccccc3)[C@H](c3ccccc3)N1[C@@H]2c1ccccc1OCCO	-0.374 (inactive)
CC(C)=CCCC(C)=CC(O)C1C=CC2C(=O)N(C)C(=O)C2N1Nc1ccccc1 (stereo unspecified)	-0.465 (inactive)

Target: Streptavidin (Streptomyces avidinii) (UniProt P22629)
Assay: compounds binding control protein streptavidin – biophysical, small-molecule microarray, 635/667 nm fluorescence, artefact control for SMM compound annotation, primary screen (AID 1147);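 note: signal reflects streptavidin binding to arrayed compounds as a control protein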
Details: higher = more signal

Streptavidin (Streptomyces avidinii), sequence (P22629 whole entry, looked up): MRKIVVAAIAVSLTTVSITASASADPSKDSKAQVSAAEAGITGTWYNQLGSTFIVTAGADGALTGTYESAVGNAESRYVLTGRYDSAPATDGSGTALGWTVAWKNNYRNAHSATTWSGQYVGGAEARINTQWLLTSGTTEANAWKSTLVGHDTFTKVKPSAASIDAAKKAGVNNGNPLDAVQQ

SMILES	composite z-score
C=CCN1C(=O)[C@@]2(Cc3ccccc31)N=C(c1ccc(OCCCO)cc1)O[C@H]2c1ccccc1	0.0866
[N-]=[N+]=Nc1ccccc1[C@@H]1OC(c2ccc(OCCCO)cc2)=N[C@]1(CCS(=O)(=O)c1ccccc1)C(N)=O	2.03
CN(C)C(=O)[C@@]1(CCS(=O)(=O)c2ccccc2)COC(c2ccc(OCCCO)cc2)=N1	0.0248
CCOC(=O)C[C@H]1[C@H](OC(=O)c2cc3ccccc3oc2=O)[C@@H](NC(=O)c2ccccc2)c2cc(OCCCO)ccc2N1C(=O)c1ccc2ccccc2n1	0.865
C=CCOC(=O)[C@H]1[C@@H]2C(=O)O[C@@H](c3ccccc3)[C@@H](c3ccccc3)N2[C@@H](c2ccc(OCCOC(=O)[C@H]3C[C@H]4C(=O)N[C@@H](CCCCNC(C)=O)C(=O)N4[C@H]3c3cccc(OCCO)c3)cc2)[C@]12C(=O)Nc1ccccc12	-0.365
CC(C)C(CO)N1C(=O)[C@@H]2C3C(=O)OCCC/C=C\[C@H]3OC23C=CCN(CCN2CCOCC2)C(=O)[C@@H]13 (stereo partly specified)	-0.578
O=C(NCCN1CCOCC1)C1N=C(c2ccc(OCCCO)cc2)N(c2ccccc2)O1 (stereo unspecified)	0.284
COC(=O)[C@@]1(Cc2ccccc2)[C@H]2c3cc(C(=O)N4CCCC4)n(Cc4ccc(S(C)(=O)=O)cc4)c3C[C@H]2CN1C(=O)c1ccccc1	2.21
O=C1[C@@]23C=C(Br)[C@H](C[C@@H]2CCOC3)[C@@]12CO2	0.365
O=C(c1ccccc1)N1C(=O)[C@]2(COC(c3ccc(OCCCO)cc3)=N2)Cc2ccccc21	0.532
Cc1nc2cc(Br)ccc2c(=O)o1	0.498
CCCCC(CC)C(O)C1C=CC2C(=O)N(Cc3ccccc3)C(=O)C2N1n1cnnc1 (stereo unspecified)	0.124
CC(C)C(O)C1C=CC2C(=O)NC(=O)C2N1Nc1ccc(Cl)cc1Cl (stereo unspecified)	-0.204
COCCOC(=O)N1C(=O)[C@@]2(c3ccccc31)[C@H](c1ccc(O)cc1)N1[C@H](c3ccccc3)[C@H](c3ccccc3)OC(=O)[C@H]1[C@@H]2C(=O)Nc1nc2ccccc2s1	0.795
CC(C)C(=C=CC[C@@H](O)c1ccc(OCCO)cc1)C[C@@H](O)COCc1ccccc1	-0.0104
O=C1C2C=CC(C(O)Cc3ccccc3)N(n3cnnc3)C2C(=O)N1Cc1ccccc1 (stereo unspecified)	0.0646
COCCOC(=O)N1C(=O)[C@@]2(c3cc(C#Cc4ccc(OC)cc4)ccc31)[C@H](c1ccc(O)cc1)N1[C@H](c3ccccc3)[C@H](c3ccccc3)OC(=O)[C@H]1[C@@H]2C(=O)N1CCc2cc(OC)c(OC)cc2C1	1.25
COc1cc2c(cc1O)C(C1CC1)N(Cc1sc3ccccc3c1Cl)CC2 (stereo unspecified)	0.583

SMILES	composite z-score
CC(C)C(=C=CC[C@H](O)c1ccc(OCCO)cc1)CCO	0.0996
CC(=O)NCCCC[C@@H]1NC(=O)[C@@H]2C[C@H](C(=O)NCCCCCNC(=O)CS)[C@H](c3cccc(OCCO)c3)N2C1=O	-0.526
NC(=O)NCC#Cc1ccc2c(c1)[C@]1(C(=O)N2)[C@H](c2ccc(O)cc2)N2[C@H](c3ccccc3)[C@H](c3ccccc3)OC(=O)[C@H]2[C@@H]1C(=O)O	-0.256
COc1cc(Br)cc(C(O)C2C=CC3C(=O)N(C)C(=O)C3N2N2CCCCC2)c1OC (stereo unspecified)	-0.39
COc1ccc(CCNC(=O)[C@@H]2c3ccccc3C(=O)N(Cc3ccccc3Cl)[C@H]2c2ccc(CO)cc2)cc1	-0.001
CCCCN1CC=CC23O[C@@H]4C=CCCOC(=O)C4[C@H]2C(=O)N(CCCCCCO)[C@@H]3C1=O (stereo partly specified)	-0.564
CCOC(=O)C[C@H]1[C@H](OC(=O)c2ccc(C(=O)c3ccccc3)cc2)[C@@H](NC(=O)c2ccccc2)c2cc(OCCCO)ccc2N1C(=O)c1ccc2ccccc2n1	1.22
C=CCOC(=O)[C@H]1[C@@H]2C(=O)O[C@@H](c3ccccc3)[C@@H](c3ccccc3)N2[C@@H](c2ccc(OCCOC(=O)[C@H]3C[C@H]4C(=O)N[C@@H](CCCC[N+](C)(C)C)C(=O)N4[C@H]3c3ccc(O)cc3)cc2)[C@]12C(=O)Nc1ccc(I)cc12	0.134
CC(CO)N1C(=O)[C@@H]2C3C(=O)OCCC/C=C\[C@H]3OC23C=CCN(C(C)(C)C)C(=O)[C@@H]13 (stereo partly specified)	-0.221
CC1CC/C=C\[C@H]2OC34C=CCN(C(C)(C)C)C(=O)[C@H]3N(C(C)CO)C(=O)[C@@H]4C2C(=O)O1 (stereo partly specified)	-1.3
COc1ccc(C#Cc2ccc3c(c2)[C@]2(C(=O)N3)[C@H](C(=O)Nc3nc4ccccc4s3)[C@H]3C(=O)O[C@H](c4ccccc4)[C@H](c4ccccc4)N3[C@@H]2c2ccc(O)cc2)cc1	2.25
C=CCC(OC(C)=O)[C@@H]1[C@@H](N(Cc2ccc(-c3ccccc3)cc2)C(=O)Cc2ccc(OC)cc2)c2cc(OCCCO)ccc2N1C(=O)Cc1ccc2ccccc2c1 (stereo partly specified)	0.192
CN1C(=O)C2C=CC(C(O)C#Cc3ccccc3)N(N3CCCCC3)C2C1=O (stereo unspecified)	0.762
C=CC(=C)[C@H]1Oc2ccccc2S(=O)(=O)N2CCC[C@@H]12	0.331
C=CCC(OC(C)=O)[C@@H]1[C@@H](N(Cc2ccc(-c3cccc(C(F)(F)F)c3)o2)C(=O)c2ccc(C)cc2)c2cc(OCCCO)ccc2N1C(=O)Cc1ccc2ccccc2c1 (stereo partly specified)	-0.269
COCCOC(=O)N1C(=O)[C@@]2(c3cc(C#CCC(C(=O)OC)C(=O)OC)ccc31)[C@H](C(=O)N1CCN(c3ncccn3)CC1)[C@H]1C(=O)O[C@H](c3ccccc3)[C@H](c3ccccc3)N1[C@@H]2c1ccccc1OCCO	0.39
CC(C)=CCCC(C)=CC(O)C1C=CC2C(=O)N(C)C(=O)C2N1Nc1ccccc1 (stereo unspecified)	1.87
